Screening results deposited in PubChem by National Center for Advancing Translational Sciences (NCATS).
HCV inhibitor: inhibitors of hepatitis C virus infection; Huh7.5.1 HCVcc-Cre infection, luciferase reporter, 44 h; Potency, µM (top dose mostly 41.8 µM), usual class: inhibitors; 3.4% of 340,000 active; active = well fitted inhibition curve with a large enough effect; inconclusive = small, poorly fitted or top-dose-only effect, or another doubt; inactive = no such curve, though single readings can be large or run the other way
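Antiviral activity was scored by luciferase reporter output from cells infected with HCVcc-Cre (~0.5 moi) in presence of compound, 44 h infection period, cells seeded 1,000/well 4 h prior.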
FMDV inh: antivirals against foot and mouth disease virus; FMDV antiviral cell-based qHTS; Potency, µM (doses to about 57.9 µM), most hits filed as inhibitors; 1.2% of 410,000 active; calls by dose curve; tested in HEK293T cells; note: read-out not given here; nearly all actives have a fitted effect of over 45% in size
HCMV antiviral: inhibitors of human cytomegalovirus; AID 1259415; HFF cells, HCMV-luciferase reporter, 72 h; stronger effect = lower value; 4.5% of 410,000 active; activity change, negative = inhibition, % at 57.5 µM; in the data active = activity change below about -60%; inconclusive = no clear call, values can overlap the other calls; inactive = above about -39%
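Human foreskin fibroblasts infected with luciferase-reporter HCMV at MOI 1 PFU/cell, compounds at two doses. Luciferase measured 72 h post infection; normalized to buffer-only basal and Salinomycin (10uM) controls.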
LASV entry inh: inhibitors of Lassa virus binding or cell entry. 1.2% of 300,000 active. Lassa virus pseudotype entry inhibition, cell reporter. AID 540256. Potency, µM (series often up to 37.9 µM), actives largely listed as inhibitors; calls by dose curve; tested in HEK293 cells; note: nearly all actives have a fitted effect of over 50% in size
MARV entry inh: Marburg virus entry inhibition; 1.8% of 300,000 active; Marburg virus pseudotyped entry inhibition, cell reporter; Potency, µM (titrated, usually from 37.8 µM), actives largely listed as inhibitors; calls by dose curve; tested in HEK293 cells
Of the large screens only hits and unclear results are named; the others gave an inactive call. The list is not random: actives were taken first. Their share in the collection is about 7.9%.

COc1ccc(Cn2ccc3nc(C)c(C(=O)Nc4cc(C)cc(C)c4)cc3c2=O)cc1	none (no result: HCV inhibitor, MARV entry inh)
O=C(O)/C=C/c1cccnc1	none (no result: LASV entry inh, MARV entry inh)
CC(C)CN1C(=O)c2ccc(C(=O)Nc3ccncc3)cc2C1=O	FMDV inh 12.6µM
O=C(N/C(=C/c1ccc(Cl)cc1)C(=O)N1CCOCC1)c1ccccc1	HCMV antiviral -78, MARV entry inh inconclusive
CC(=O)Nc1ccc(NC(=O)C2Cc3c(-c4ccc5c(c4)OCO5)ccnc3O2)cc1 (stereo not given)	none (no result: HCV inhibitor, LASV entry inh, MARV entry inh)
O=C(CN1C(=O)c2ccccc2S1(=O)=O)Nc1ccccc1C(=O)NCc1ccco1	none
Cc1c(C(=O)NCc2ccc(Cl)cc2)oc2ccc3c(c12)C(=O)CC(C)(C)O3	MARV entry inh inconclusive (no result: HCV inhibitor, LASV entry inh)
COC(CNC(=O)c1cccnc1)OC	HCMV antiviral -62 (no result: LASV entry inh, MARV entry inh)
COc1ccc2c(c1)CC(C(=O)NCCc1ccc(S(N)(=O)=O)cc1)CO2 (stereo not given)	none (no result: HCV inhibitor, MARV entry inh)
CCc1cc2c(=O)n(Cc3ccco3)c(SCC(=O)N(C)C3CCS(=O)(=O)C3)nc2s1 (stereo not given)	HCV inhibitor inconclusive, LASV entry inh inconclusive
COc1ccc(/C=C2/Sc3ccc(C(=O)N4CCOCC4)cc3NC2=O)cc1OC	HCMV antiviral -69 (no result: LASV entry inh, MARV entry inh)
Cn1c(CCNC(=O)c2ccco2)nc2cc(NC(=O)COc3ccc(Cl)cc3)ccc21	none (no result: HCV inhibitor)
CCc1nc(N=C(N)N)nc2ccccc12	HCMV antiviral -82 (no result: HCV inhibitor, FMDV inh, LASV entry inh, MARV entry inh)
C=CCc1c(C)nc2nc(SCC(=O)Nc3ccc(C)c(C)c3)nn2c1C	HCMV antiviral -100 (no result: HCV inhibitor, MARV entry inh)
COc1ccc(-c2noc(CCC(=O)Nc3cc(Cl)c(OC)cc3OC)n2)cc1	HCV inhibitor 3.98µM, MARV entry inh inconclusive
COc1ccccc1CC(=O)Nc1ccc(-c2noc(COc3ccc(Cl)c(C)c3)n2)cc1	HCMV antiviral -67.0, LASV entry inh inconclusive
Cc1c(CCCl)c(Cl)n2c(nc3ccccc32)c1C#N	HCV inhibitor inconclusive, FMDV inh 3.5µM, HCMV antiviral -99, LASV entry inh 11µM, MARV entry inh 5µM
CCC(=O)Nc1ccccc1-c1nc2ccccc2n(C(C)C(=O)Nc2cccc(Cl)c2C)c1=O (stereo not given)	none (no result: HCV inhibitor)
CN(C)c1ccc(C(=O)N/N=C/C23CC[C@@H](O)CC2(O)CC[C@@H]2[C@@H]3CCC3(C)C(C4=CC(=O)OC4)CCC23O)cc1 (stereo not given in full)	FMDV inh inconclusive, HCMV antiviral -99 (no result: LASV entry inh, MARV entry inh)
Cn1c(=O)c2c(nc(Br)n2C/C=N/NC(N)=S)n(C)c1=O	HCMV antiviral -84, MARV entry inh inconclusive
COc1cccc(NC(=O)CCc2nc(-c3ccccc3F)no2)c1	HCV inhibitor inconclusive
CCCCNC(=O)C1c2cc(OC)c(OC)cc2C(=O)N(C)C1c1cccs1 (stereo not given)	none
Cc1ccc(S(=O)(=O)N2CCN(Cc3cc(Br)ccc3O)CC2)cc1	none (no result: HCV inhibitor, MARV entry inh)
CN(C(=O)c1cccc(Nc2ccc(-c3ccc4c(c3)OCCO4)nn2)c1)C1CCCCC1	HCV inhibitor inconclusive, HCMV antiviral -93, LASV entry inh 14µM, MARV entry inh inconclusive
Cc1ccc(NC(=O)C(=O)NCCCN2CCOCC2)cc1C	LASV entry inh inconclusive (no result: HCV inhibitor)
COc1ccc(CCCNC(=O)C2Cc3c(-c4cccc(NC(C)=O)c4)ccnc3O2)cc1 (stereo not given)	FMDV inh 35.5µM, HCMV antiviral -61.3 (no result: HCV inhibitor, LASV entry inh, MARV entry inh)
Cc1csc2nc(COC(=O)c3ccc(NC(=O)c4ccccc4Br)cc3)cc(=O)n12	HCMV antiviral -72, LASV entry inh inconclusive (no result: HCV inhibitor, MARV entry inh)
O[C@@H]1[C@@H](O)C=C2CCN3Cc4cc5c(cc4[C@H]1C23)OCO5 (stereo not given in full)	HCV inhibitor 3.2µM, FMDV inh inconclusive, HCMV antiviral -98 (no result: LASV entry inh, MARV entry inh)
CC(=O)c1cc(-c2ccccc2)n(CCC(=O)Nc2nc3c(C)cccc3s2)c1C	none (no result: HCV inhibitor, MARV entry inh)
CCN(C#N)c1nc(N(C)C)nc(N(C)C)n1	HCV inhibitor 10µM
c1cncc(-c2nc(NCCCN3CCOCC3)c3c4c(sc3n2)CCC4)c1	HCV inhibitor inconclusive, LASV entry inh inconclusive, MARV entry inh 10µM
CCCCOc1ccccc1NC(=O)c1scc2c1OCCO2	HCV inhibitor 13µM, FMDV inh inconclusive, LASV entry inh inconclusive, MARV entry inh inconclusive
CCN1C(=NCc2ccc3c(c2)OCO3)NC(c2ccccc2)C(C(=O)OC)=C1C (stereo not given)	none (no result: HCV inhibitor, FMDV inh, HCMV antiviral, LASV entry inh)
CC(C)(C)NCC(O)COc1ccccc1C(=O)CCc1ccccc1 (stereo not given)	HCMV antiviral inconclusive, MARV entry inh 10.3µM (no result: FMDV inh)
CCCCC(=O)Nc1ccc(C(=O)OC2CCCCC2)cc1	HCV inhibitor inconclusive, HCMV antiviral -95.9, LASV entry inh inconclusive
Cc1ccc(C(=O)CC(=O)c2cc(Cl)ccc2O)cc1	HCV inhibitor 13µM, HCMV antiviral inconclusive, MARV entry inh inconclusive
CNCC(=O)NCC(=O)N[C@@H](Cc1ccccc1)C(=O)N[C@@H](CC(C)C)C(=O)O	none (no result: HCV inhibitor, HCMV antiviral, LASV entry inh, MARV entry inh)
Cc1ccc(S(=O)(=O)NCc2ccc(C(=O)NCCN(Cc3ccccc3)C(C)C)cc2)cc1	HCV inhibitor inconclusive, HCMV antiviral inconclusive, MARV entry inh 11.2µM
C=CCN(CC=C)c1ncnc2[nH]ncc12	HCMV antiviral -86.0
O=C(Nc1ccc2ccccc2c1)c1onc2c1CCCC2	HCV inhibitor inconclusive, LASV entry inh 5.6µM
Cc1cccn2c(=O)cc(COc3ccc(NC(=O)COc4ccc(F)cc4)cc3)nc12	none (no result: HCV inhibitor, MARV entry inh)
O=C(COc1ccccc1)Nc1nc2c(s1)CCCC2	LASV entry inh inconclusive, MARV entry inh 6.3µM
CCNC(=O)COC(=O)c1cc(C)n(-c2ccccc2)c1C	none
COc1ccc(CCNC(=O)c2cc3c(=O)n4cccc(C)c4nc3n(Cc3ccco3)c2=N)cc1OC	HCV inhibitor 11µM, FMDV inh inconclusive, MARV entry inh inconclusive
Cc1csc2nc(COC(=O)c3ccc(NC(=O)C(C)C)cc3)cc(=O)n12	LASV entry inh inconclusive (no result: HCV inhibitor, MARV entry inh)
NS(=O)(=O)c1ccc(N2N=C(c3ccccc3)CC2c2ccccc2Br)cc1 (stereo not given)	none (no result: LASV entry inh, MARV entry inh)
COc1ccc(Nc2nccc3c2cc(-c2cccc(F)c2)n3C)cc1OC	none (no result: HCV inhibitor, FMDV inh, LASV entry inh, MARV entry inh)
Cc1cccc(N2CCc3c2nc2ccc(Br)cc2c3N)c1	HCV inhibitor 10µM, HCMV antiviral inconclusive, MARV entry inh inconclusive (no result: FMDV inh)
CC12CC[C@H]3[C@@H](CCC4(O)C[C@H](O)CCC34/C=N/NC(=O)c3ccc(O)cc3)C1(O)CCC2C1=CC(=O)OC1 (stereo not given in full)	none (no result: LASV entry inh, MARV entry inh)
COc1ccc(CCNC(=O)CCCCn2c(=O)c3ccccc3n(Cc3cc(C)ccc3C)c2=O)cc1OC	none (no result: HCV inhibitor)
S=C(NCCc1ccccc1)Nc1ccccc1Cl	HCMV antiviral -64
C=CCCC/C=C(/C)C(OCc1ccc(OC)cc1)C(CC/C=C(\C)C(N)=O)OC (stereo not given)	none (no result: HCV inhibitor, FMDV inh, HCMV antiviral, LASV entry inh)
CC(C)C(=O)N1CCN(c2ccccc2NC(=O)c2cccc3ccccc23)CC1	HCV inhibitor inconclusive, FMDV inh inconclusive, HCMV antiviral -64.8, LASV entry inh inconclusive, MARV entry inh inconclusive
COc1cccc2c1C1COC3C4CC(C(=O)O)C(C(C2)N13)N4C (stereo not given)	HCV inhibitor inconclusive, HCMV antiviral -96, LASV entry inh inconclusive, MARV entry inh inconclusive
